Most compounds without a hit are left out; they make up all but 21% or so of the library.
IL-1B inflam inh: blocks inflammasome-driven IL-1 beta release; THP-1 LPS/ATP IL-1B secretion, AlphaLISA, 16 h; hits give low values; activity change, % at 57.5 µM; 360,000 compounds, 4.7% hits; AID 743279; in the data active = activity change below about -50%; inconclusive = mostly about -30% to -49%; also: % is scaled to controls: 0 for no effect and ±100 for the full control effect
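Secreted IL-1B measured by AlphaLISA bead assay after 16 h compound exposure of THP-1 cells; compounds (final up to 57.5 uM) added 1 h before LPS (250 ng/mL) and ATP (1.25 mM) stimulation; lower signal means less secretion.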
TDP1 cell CPT: growth inhibition of DT40 Tdp1-/-;hTDP1 cells with camptothecin (screen for TDP1 inhibitors); 420,000 compounds, 12% hits; Potency, µM (titrated, usually from 46.2 µM), for the others: at the top dose activity change, negative = growth inhibition, actives largely listed as inhibitors; chicken DT40 Tdp1-/-;hTDP1 cells + 20 nM CPT, ATP luminescence, 48 h; also: potency is read from the fitted curve at half-maximal effect; % is scaled to controls: 0 for no effect and ±100 for the full control effect; nearly all actives have a fitted effect of over 55% in size
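Chicken DT40 Tdp1-/- cells complemented with human TDP1, 400 cells/well, exposed to compounds plus 20 nM camptothecin for at least 48 h at 37 C; viability read as ATP content by CellTiter-Glo luminescence.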
DRD3 agonist: agonists of human D3 dopamine receptor | P35462 | D3R DiscoveRx beta-arrestin cells, luminescence, 90 min | AID 652048 | max activation, % | 410,000 compounds, 0.58% hits; in the data active = max activation above about 30%; also: 0% is about no effect
Target sequence (P35462 whole entry, looked up): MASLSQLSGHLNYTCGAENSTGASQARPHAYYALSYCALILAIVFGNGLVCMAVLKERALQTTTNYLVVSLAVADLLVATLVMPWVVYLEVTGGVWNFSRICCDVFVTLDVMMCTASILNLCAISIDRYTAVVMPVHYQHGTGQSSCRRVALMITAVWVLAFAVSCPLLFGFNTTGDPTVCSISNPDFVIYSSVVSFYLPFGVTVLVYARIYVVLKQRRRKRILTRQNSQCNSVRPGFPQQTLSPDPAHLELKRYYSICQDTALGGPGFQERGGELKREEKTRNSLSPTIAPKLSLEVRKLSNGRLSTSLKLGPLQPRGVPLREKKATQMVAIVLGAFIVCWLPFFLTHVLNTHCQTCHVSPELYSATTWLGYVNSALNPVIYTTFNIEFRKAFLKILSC
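Cells at 1500/well, incubated overnight, then treated with pinned compounds (dopamine as control) for 90 min at 37 degrees C. DiscoveRx reagent added for 30 - 60 minutes at room temperature; luminescence read.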
TDP1 cell noCPT: qHTS for Inhibitors of human tyrosyl-DNA phosphodiesterase 1 (TDP1): qHTS in cells in absence of CPT | DT40 Tdp1-/- hTDP1 cells, no CPT, ATP luminescence, 48 h | 420,000 compounds, 15% hits | AID 686978, 2013 | Potency, µM (highest dose often 46.2 µM), for inactives: at the top dose activity change, negative = growth inhibition, actives largely listed as inhibitors; also: potency is read from the fitted curve at half-maximal effect; % is scaled to controls: 0 for no effect and ±100 for the full control effect; nearly all actives have a fitted effect of over 55% in size
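A cellular qHTS used chicken DT40 cells lacking endogenous Tdp1 but carrying stably transfected human TDP1. Compounds were applied without camptothecin, and cell growth kinetics were judged by ATP-dependent luminescence after ≥48 hr.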
DRD3 antagonist: antagonists of human D3 dopamine receptor | D3R cells, DiscoveRx beta-arrestin luminescence, antagonist mode; hits give low values | max response, negative = inhibition, % | 360,000 compounds, 2.5% hits | AID 652054; in the data active = max response below about -50%; inconclusive = no clear call, values can overlap the other calls; also: % is scaled to controls: 0 for no effect and ±100 for the full control effect
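Cells expressing the human receptor were seeded at 1500 cells/well, incubated overnight at 37 degrees C in 5% CO2, then exposed to library compounds with dopamine controls for 90 minutes at 37 degrees C before luminescent detection.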
ClpP mod: qHTS Assay for Activators of ClpP; ATP-dependent Clp protease proteolytic subunit (Bacillus subtilis (strain 168)), P80244; purified B. subtilis ClpP, FRET peptide cleavage, 20 min; Potency, µM (series often up to 57.5 µM), for inactives: at the highest dose activity change, negative = active; 340,000 compounds, 1.9% hits; AID 651965, 2013; active = well fitted falling curve with a large enough effect; inconclusive = small, poorly fitted or top-dose-only effect; inactive = no such curve, though single readings can be large or run the other way; also: potency is read from the fitted curve at half-maximal effect; the source files actives as falling curves though it sought activators and does not explain the sign; nearly all actives have a fitted effect of over 65% in size
Target sequence (P80244 whole entry, looked up): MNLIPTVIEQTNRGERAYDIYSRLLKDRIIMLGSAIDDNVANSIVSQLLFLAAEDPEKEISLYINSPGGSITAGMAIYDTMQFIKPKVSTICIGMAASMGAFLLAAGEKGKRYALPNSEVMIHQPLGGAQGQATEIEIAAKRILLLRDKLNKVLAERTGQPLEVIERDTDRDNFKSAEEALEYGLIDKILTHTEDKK
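FRET quenching reversal measured ClpP activation: 10 microg/mL B. subtilis ClpP at pH 8 with the FRET-FV decapeptide, read at 430 nm after 320 nm excitation. The 20-min minus 0-min signal was scaled between DMSO/no-enzyme wells and ADEP (5.8 microM final).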
Active calls of the source: *; [ ] = remark or other dose. Unless noted, calls follow the shape of the dose curve; as a rule, active = well fitted inhibition curve with a large enough effect; inconclusive = small, poorly fitted or top-dose-only effect; inactive = flat fitted curve, though single readings scatter.

Results for CN1CCN(C(=O)C2CCN(S(=O)(=O)c3ccc4c(c3)oc(=O)n4C)CC2)CC1 ?
IL-1B inflam inh: 5; TDP1 cell CPT: -7%; DRD3 agonist: -2; TDP1 cell noCPT: -1%; DRD3 antagonist: 9; ClpP mod: -8%

What do the screens show for `COCCCNC(=S)NC1CC2CCCC(C1)N2Cc1ccco1` (stereo unspecified)?
IL-1B inflam inh: -6; TDP1 cell CPT: -13%; DRD3 agonist: -14; TDP1 cell noCPT: -11%; DRD3 antagonist: -150*; ClpP mod: -1%

What do the screens show for `Cc1nnc(NC(=O)c2ccc3ccccc3n2)s1`?
IL-1B inflam inh: 64; TDP1 cell CPT: inconclusive; DRD3 agonist: 3; TDP1 cell noCPT: inconclusive; DRD3 antagonist: -3; ClpP mod: -2%

Results for COc1cc(OC)cc(C2=Cc3ccccc3C(CC(C)=O)N2c2ccc(-c3cccs3)cc2)c1 (stereo unspecified) ?
IL-1B inflam inh: 18; TDP1 cell CPT: inconclusive; DRD3 agonist: 3; TDP1 cell noCPT: 21µM*; DRD3 antagonist: 5; ClpP mod: -2%

Results for COc1ccc(-c2[nH]ncc2CN2CCN(Cc3cccs3)CC2)cc1F ?
IL-1B inflam inh: -16; TDP1 cell CPT: inconclusive; DRD3 agonist: -17; TDP1 cell noCPT: inconclusive; DRD3 antagonist: inconclusive; ClpP mod: 0%

What do the screens show for `O=C(Nc1ccccc1CC[N+](=O)[O-])N1CCN(c2ccccc2)CC1`?
IL-1B inflam inh: 7; TDP1 cell CPT: inconclusive; DRD3 agonist: -8; TDP1 cell noCPT: inconclusive; DRD3 antagonist: -29

How did Cc1ccc(S(=O)(=O)N2CCOCC2)cc1NC(=O)COC(=O)CCOc1ccc(C(C)(C)C)cc1 do in these assays?
IL-1B inflam inh: -2; TDP1 cell CPT: -25%; DRD3 agonist: 0; TDP1 cell noCPT: inconclusive; DRD3 antagonist: 18; ClpP mod: 3%

Results for Cc1cccc(NC(=O)c2nc[nH]c2C(=O)N[C@@H](C)c2ccccc2)c1 ?
IL-1B inflam inh: inconclusive; TDP1 cell CPT: 23µM*; DRD3 agonist: -13; TDP1 cell noCPT: 29µM*; DRD3 antagonist: -19; ClpP mod: -11%

How did CCCc1cc(C(=O)Nc2ccc(C(=O)c3ccc(C)cc3)cc2)n(C)n1 do in these assays?
IL-1B inflam inh: -63*; TDP1 cell CPT: 15µM*; DRD3 agonist: 1; TDP1 cell noCPT: inconclusive; DRD3 antagonist: 47; ClpP mod: -3%

How did COC(=O)c1ccc(N2C(c3cccc(OC)c3)=Cc3ccc(F)cc3C2c2c(C)[nH]c3ccccc23)cc1 (stereo unspecified) do in these assays?
IL-1B inflam inh: 41; TDP1 cell CPT: 23µM*; DRD3 agonist: -1; TDP1 cell noCPT: inconclusive; DRD3 antagonist: 0; ClpP mod: 20%

Results for CCOC(=O)c1c(C)oc2nc(C)nc(NCC3CCN(Cc4ccc(C)cc4)CC3)c12 ?
TDP1 cell CPT: inconclusive; DRD3 agonist: -8; TDP1 cell noCPT: -24%; ClpP mod: -1%

How did COc1ccc(C(=O)Nc2ccc(OCC(F)(F)C(F)F)c(C(F)(F)F)c2)cc1OC do in these assays?
IL-1B inflam inh: -23; TDP1 cell CPT: 11µM*; DRD3 agonist: 7; TDP1 cell noCPT: 11µM*; DRD3 antagonist: 29; ClpP mod: 2%

How did CN(C)c1ncc2nc(-c3ccc(F)cc3)c(=O)n(CCc3ccccc3)c2n1 do in these assays?
TDP1 cell CPT: 14%; TDP1 cell noCPT: 22%

How did Cc1c(C(=O)N2CCC(C)CC2)c(S(=O)(=O)Nc2cccc(C(F)(F)F)c2)c(C)n1C do in these assays?
TDP1 cell CPT: inconclusive; DRD3 agonist: -6; TDP1 cell noCPT: inconclusive; ClpP mod: 1%

Results for CC1CN(CC(=O)NCCc2ccncc2)Cc2ccccc2O1 (stereo unspecified) ?
TDP1 cell CPT: 6%[9.04 µM]; TDP1 cell noCPT: -11%

Results for CCOc1cccc(/C=N/NC(=S)Nc2cc(S(=O)(=O)N3CCOCC3)ccc2N2CCOCC2)c1O ?
IL-1B inflam inh: -15; TDP1 cell CPT: 5.8µM*; DRD3 agonist: 3; TDP1 cell noCPT: 5.8µM*; DRD3 antagonist: 7; ClpP mod: -4%

How did O=S1(=O)CCOC[C@H](CC2CCCCC2)N1Cc1ccccc1F do in these assays?
IL-1B inflam inh: -16; TDP1 cell CPT: inconclusive; DRD3 agonist: 3; TDP1 cell noCPT: 20µM*; DRD3 antagonist: -2; ClpP mod: 1%

Results for CC(=O)Nc1ccc(-n2cc3c(c2-c2ccc(C)cc2)c(=O)n(C)c(=O)n3C)cc1 ?
TDP1 cell CPT: inconclusive; DRD3 agonist: 0; TDP1 cell noCPT: inconclusive; ClpP mod: 20µM*

What do the screens show for `CCN(C(=O)c1ccccc1F)c1nc(-c2ccc(OC)cc2)cs1`?
IL-1B inflam inh: 0; TDP1 cell CPT: 21µM*; DRD3 agonist: -1; TDP1 cell noCPT: 21µM*; DRD3 antagonist: 14; ClpP mod: -5%

What do the screens show for `COc1ccc(CCNC(=O)C(=O)c2cn(CC(=O)N3CCCC3)c3ccccc23)cc1OC`?
IL-1B inflam inh: -30; TDP1 cell CPT: -9%; DRD3 agonist: 1; TDP1 cell noCPT: 21µM*; DRD3 antagonist: -19; ClpP mod: 5%

Results for Cc1ccc(-n2nc(C)c3c(C)c(CCC(=O)NCc4ccc(Cl)cc4)c(C)nc32)cc1 ?
TDP1 cell CPT: inconclusive; DRD3 agonist: 2; TDP1 cell noCPT: inconclusive; ClpP mod: 4%

How did COc1cc(F)ccc1-c1cc(C(=O)Nc2ccc(C)c(NS(C)(=O)=O)c2)[nH]n1 do in these assays?
IL-1B inflam inh: -4; TDP1 cell CPT: inconclusive; DRD3 agonist: -19; TDP1 cell noCPT: -22%; DRD3 antagonist: -10; ClpP mod: 117%

How did Cc1cc(C(=O)NCCc2ccc(Cl)cc2)c2ccccc2n1 do in these assays?
IL-1B inflam inh: 3; TDP1 cell CPT: -16%; DRD3 agonist: -21; TDP1 cell noCPT: inconclusive; DRD3 antagonist: -17; ClpP mod: -3%

Bioassay records: PubChem, National Center for Advancing Translational Sciences (NCATS)
